Bioassay records (PubChem)
This is a sample that favours compounds with a hit; in the whole collection about 1% have one here.
RGS4 inhibitor: inhibitors of human regulator of G protein signaling 4; 390,000 compounds, 0.039% hits; P49798; AID 504845; Transcreener GDP fluorescence polarization, RGS4-accelerated GTP hydrolysis; Potency, µM (highest dose often 114 µM), for inactives: at the highest dose activity change, negative = inhibition, hits mostly inhibitors; further: nearly all actives have a fitted effect of over 75% in size
Target sequence (P49798 whole entry, looked up): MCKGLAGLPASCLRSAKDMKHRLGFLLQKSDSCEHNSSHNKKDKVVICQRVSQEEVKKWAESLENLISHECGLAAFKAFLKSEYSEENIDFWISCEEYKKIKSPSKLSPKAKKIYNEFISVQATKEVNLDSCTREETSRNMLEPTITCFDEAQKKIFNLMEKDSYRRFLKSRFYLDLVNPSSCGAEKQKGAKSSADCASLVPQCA
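MLSMR compounds (23 nl, pin-transferred) preincubated 10 min at room temperature with a 500nM (2x) first reagent, then RGS4 at 900nM (2x) plus Transcreener GDP mix added; fluorescence polarization (620/688 nm) read before and after 90 min at 30 °C.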
TrxR1 inh: inhibitors of rat thioredoxin reductase 1; O89049; recombinant rTrxR1, NADPH fluorescence consumption, selenite substrate; Potency, µM (doses to about 114 µM), for the others: at the highest dose activity change, negative = inhibition, hits mostly inhibitors; 390,000 compounds, 1% hits; further: nearly all actives have a fitted effect of over 65% in size
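Rat TrxR1 (90 nM in the dispensed reagent) was pre-reduced with 400 uM NADPH for 5 min at room temperature, then incubated with compound for 15 min. After 400 uM selenite was added, NADPH fluorescence (Ex 340/Em 450 nm) was followed for 8 min.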
Eya2 phos inh: Eya2 (human) phosphatase inhibition | AID 488837 | recombinant Eya2, OMFP fluorescence dephosphorylation (OMFP is methylfluorescein phosphate) | 330,000 compounds, 0.006% hits | Potency, µM (highest dose often 76.9 µM), for the others: at the top dose activity, negative = inhibition, hits mostly inhibitors | O00167
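Eya2 protein (added as 0.2 uM solution) was preincubated with compound for 10 min at ambient temperature in 50 mM HEPES pH 7.5, 50 mM NaCl, 5 uM MgCl2, 0.05% BSA, 1 mM DTT. OMFP (added at 50 uM) then reacted 10 min; fluorescence read at 485/525 nm.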
GALK inhibitor: inhibitors of human galactokinase; P51570; Purified GALK, Kinase-Glo residual ATP luminescence; Potency, µM (highest dose often 57.5 µM), for inactives: at the top dose activity change, negative = inhibition, actives largely listed as inhibitors; 270,000 compounds, 0.007% hits; AID 1868
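Compounds were pin-transferred into ATP buffer (35 uM final), then GALK plus galactose (5 nM, 100 uM final) was added. After 1 h at room temperature, Kinase-Glo Plus was added and luminescence read after 10 min.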
USP2a inh: USP2a (human) protease inhibition; USP2 core, Ub-CHOP2 coupled fluorogenic reporter, 485/531; 330,000 compounds, 0.01% hits; Potency, µM (series often up to 38.3 µM), without a hit: at the top dose activity change, negative = inhibition, usual class: inhibitors; O75604; AID 463254;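 further: plate controls were DMSO wells for no effect and full inhibition by NEM control for full effect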
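Deubiquitinase activity read as fluorescence (485/531 nm) after Ub-CHOP2 cleavage activates the enterokinase reporter on its substrate; USP2 core 10nM, Ub-CHOP2 and substrate 25nM each, 30min compound preincubation then 60min RT; data normalized to NEM, curves fitted.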
TrxR1 substrate: is turned over as a substrate by rat TrxR1 | O89049 | Potency, µM (doses to about 114 µM), for inactives: top-dose activity change, negative = substrate turnover | 390,000 compounds, 0.01% hits | purified TrxR1 substrate turnover, NADPH consumption readout; further: nearly all actives have a fitted effect of over 50% in size
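Rat TrxR1, dispensed at 90 nM, was prereduced with 400 uM NADPH (final) for 5 min at ~22 deg C, then incubated with compound 15 min before 400 uM selenite. A first-read NADPH fluorescence drop versus no-compound background flagged substrates.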
Active calls of the source: *; ! = not confirmed by another sample; [ ] = remark or other dose. The call rests on the fitted dose curve; in most records, active means well fitted curve in the direction sought with a large enough effect; inconclusive means small, poorly fitted or top-dose-only effect, or another doubt; inactive means no such curve, though single readings can be large; an effect the other way counts as inactive or inconclusive. Unless noted, on the % scale 0 is the no-effect control and ±100 the full control effect; potency means the concentration at half of the fitted maximal effect.

Results for O=C(c1ccc2nc(-c3ccco3)c(-c3ccco3)nc2c1)N1CCN(c2ccccc2)CC1 ?
RGS4 inhibitor: -45%; TrxR1 inh: inconclusive; Eya2 phos inh: 3%; GALK inhibitor: 1%; USP2a inh: 2%; TrxR1 substrate: -10%

Results for O=C(CSc1nnc(-c2ccco2)c(-c2ccco2)n1)Nc1ccccc1 ?
RGS4 inhibitor: inconclusive; TrxR1 inh: 5µM*; Eya2 phos inh: 8%; GALK inhibitor: 3%; USP2a inh: -1%; TrxR1 substrate: -13%

What do the screens show for `O=C1CC(NS(=O)(=O)c2ccc([N+](=O)[O-])cc2)CN1c1ccc(Cl)cc1` (stereo not drawn)?
RGS4 inhibitor: -20%; TrxR1 inh: 50µM*; Eya2 phos inh: 17%; USP2a inh: -1%; TrxR1 substrate: -18%

How did Cc1nc([N+](=O)[O-])c(Sc2nc3ccccc3[nH]2)n1Cc1ccccc1 do in these assays?
RGS4 inhibitor: 7%; TrxR1 inh: 3.5µM*; Eya2 phos inh: -2%; GALK inhibitor: 0%; USP2a inh: -1%; TrxR1 substrate: -2%

What do the screens show for `O=C(N/N=C/c1ccccc1)c1ccc(N2CCOCC2)c([N+](=O)[O-])c1`?
RGS4 inhibitor: -6%; TrxR1 inh: 12%; Eya2 phos inh: 6%; GALK inhibitor: -3%; USP2a inh: 1%; TrxR1 substrate: 7%

Results for Cc1ccc(S(=O)(=O)CNC(=S)c2cccc(C)c2)cc1 ?
RGS4 inhibitor: -11%; TrxR1 inh: inconclusive; Eya2 phos inh: 6%; GALK inhibitor: -3%; USP2a inh: 5%; TrxR1 substrate: 5%

How did CCC(C)NC(=O)CS(=O)Cc1nc(-c2ccccc2C)oc1C (stereo not drawn) do in these assays?
RGS4 inhibitor: -49%; TrxR1 inh: 7.1µM*; Eya2 phos inh: 12%; GALK inhibitor: 1%; USP2a inh: 0%; TrxR1 substrate: 18%[57.1 µM]

How did COC(=O)c1ccccc1NC(=O)c1nc(S(=O)(=O)Cc2cccc(C)c2)ncc1Cl do in these assays?
RGS4 inhibitor: -19%; TrxR1 inh: 1.4µM*; TrxR1 substrate: 8%

How did O=C(COc1ccccc1C(=O)Nc1cccnc1)Nc1ccc(Br)cc1 do in these assays?
TrxR1 inh: 16%; TrxR1 substrate: 0%

What do the screens show for `c1ccc(CNc2ncnc3nc(N4CCOCC4)[nH]c23)cc1`?
RGS4 inhibitor: -4%; TrxR1 inh: 15%; TrxR1 substrate: -1%

What do the screens show for `CCOc1ccc2c(c1)c(=O)c(S(=O)(=O)c1ccc(Cl)cc1)cn2Cc1ccccc1C`?
RGS4 inhibitor: 30%; TrxR1 inh: 22%; TrxR1 substrate: 6%

What do the screens show for `O=C(O)c1ccc(-n2cccn2)c([N+](=O)[O-])c1`?
RGS4 inhibitor: 4%; TrxR1 inh: 56µM*; Eya2 phos inh: 6%; GALK inhibitor: 5%; USP2a inh: 3%; TrxR1 substrate: -13%

What do the screens show for `O=C(COC(=O)c1ccccc1OCc1cccc(Br)c1)Nc1ccc(Br)cc1`?
TrxR1 inh: 5%; TrxR1 substrate: -2%

What do the screens show for `COc1ccc(-n2nc3c(c2NC(=O)C(C)Cl)CSC3)cc1` (stereo not drawn)?
RGS4 inhibitor: -2%; TrxR1 inh: 1%; Eya2 phos inh: -4%; GALK inhibitor: -3%; USP2a inh: 3%; TrxR1 substrate: -4%

What do the screens show for `COc1ccc(NC(=O)CN(C)CC(=O)c2c(C)[nH]c3ccccc23)cc1`?
RGS4 inhibitor: -22%; TrxR1 inh: 22µM*; Eya2 phos inh: -28%; USP2a inh: -2%; TrxR1 substrate: 0%

What do the screens show for `COc1ccc(C2/C=C\CN(CC(C)C)C(Cc3ccccc3)C(=O)N2Cc2ccc(F)cc2)cc1` (stereo not drawn)?
RGS4 inhibitor: -6%; TrxR1 inh: 11%; TrxR1 substrate: -4%

How did Cn1nnnc1Sc1ncnc2scc(-c3ccc[nH]3)c12 do in these assays?
RGS4 inhibitor: -32%; TrxR1 inh: 50µM*; Eya2 phos inh: -6%; USP2a inh: -1%; TrxR1 substrate: -2%

What do the screens show for `OCCN(CCO)c1ccc(/C=C/c2ccnc3ccccc23)cc1`?
TrxR1 inh: -13%; TrxR1 substrate: -5%
